In PubChem BioAssay AID1566 (Sanford-Burnham Center for Chemical Genomics, 2009) one finds inhibition data, which are given here for 61 compounds.

Out of some 290,000 compounds screened, about 1,800 (0.62%) were called active. No stated cut-off is given here; in the data, active means inhibition above about 50%; inactive means the rest. The full list was thinned out, with actives kept by preference.

This assay is described as follows: NOD2 signaling inhibitors, cell-based, luminescence, uHTS, HEK293 (AID 1566). The note with it: HEK293 NOD2/NF-kB luciferase reporter, at 4 µM, active compounds read high.
By inhibition is commonly meant the change of the read-out against control, counted positive when it falls. Regarding `Cc1oc(-c2ccc(Cl)cc2)nc1CN1CCCC(C(=O)N2CCN(C(=O)c3ccco3)CC2)C1` (stereo unspecified), the inhibition was 50% (active).

Take `Nc1ccc2c(c1)OC1(CCCC1)O2`: the inhibition was 69.9% (active).

For the compound `CCN(CC(=O)N(CC(C)C)c1c(N)n(CC(C)C)c(=O)[nH]c1=O)Cc1nc2ccccc2c(=O)[nH]1`, the inhibition is 13.4% (inactive).

Regarding `CC(=O)c1cc(CC=C(C)C)c(O)cc1O`, the inhibition was 30.8% (inactive).

With `COc1ccccc1NS(=O)(=O)c1cc(NC(=O)c2cc3ccccc3oc2=O)ccc1C`, the inhibition is -25.3% (inactive).

Regarding `Cc1cccc(-n2cc(C(=O)O)c(=O)cc2C)c1`, the inhibition was 1.7% (inactive).

For `O=C(N/N=C/c1cccc(O)c1)c1ccc(COc2ccc3c(c2)CCC3)o1`, the inhibition was -30.7% (inactive).

With `COc1cc(/C=C2\SC(=O)N(CC(=O)Nc3cccc(C)c3)C2=O)cc([N+](=O)[O-])c1O`, the inhibition is 1.5% (inactive).

For `COc1ccc(-c2noc(CCCC(=O)O)n2)cc1`, the inhibition is 57.7% (active).

Take `COCCn1c(C)cc(C(=O)COC(=O)c2ccc[nH]c2=O)c1C`: the inhibition was 29.6% (inactive).

In the case of `CCOc1cccc(/C=N/NC(=S)Nc2ccccc2[N+](=O)[O-])c1O`, the inhibition is 64.7% (active).

For `O=C(COC(=O)c1cccnc1Cl)c1ccc(Cl)cc1Cl`, the inhibition is 9.1% (inactive).

On to `S=C(Nc1cc(Cl)cc(Cl)c1)N1CCN(c2ccccn2)CC1`, for which the inhibition was 14.1% (inactive).

On to `COc1nc(OC)nc(Oc2ccc(Cl)cc2[N+](=O)[O-])n1`, for which the inhibition is 10.1% (inactive).

Turning to `O=C(NC1CCCCC1)C1CN(S(=O)(=O)c2ccccc2)CCN1S(=O)(=O)c1ccccc1` (stereo unspecified), the inhibition was 20.9% (inactive).

Consider `CCOC(=O)c1sc2ccccc2c1OC(=O)c1ccccc1OC`, for which the inhibition is 22.4% (inactive).

In the case of `CCC(=O)OCn1nnc2ccccc2c1=O`, the inhibition was 7.6% (inactive).

For `COc1ccc(C2NC(=S)NC(C)=C2C(=O)c2ccccc2)cc1OC` (stereo unspecified), the inhibition is 3.4% (inactive).

With `Cc1cc(C(=O)Nc2cccc(/C=C/C(=O)O)c2)c(C)o1`, the inhibition is 5.6% (inactive).

In the case of `CCOc1ccccc1-n1c(SCC(=O)N2CCOCC2)nc2ccccc2c1=O`, the inhibition was 24.9% (inactive).

`O=C(O)c1cccc(CN2C(=O)S/C(=C/c3ccccc3[N+](=O)[O-])C2=O)c1`: the inhibition is 19.8% (inactive).

Consider `CCC(CNc1cc(OC)cc2cccnc12)NC1CCCCC1` (stereo unspecified), for which the inhibition is 74.6% (active).

On to `Cc1cccc(NS(=O)(=O)c2ccc(C(=O)NCCCN3CCOCC3)cc2)c1C`, for which the inhibition is 14.9% (inactive).

Consider `CCOc1ccccc1N(CC(=O)NCC1CCCO1)C(=O)CNS(=O)(=O)c1ccccc1` (stereo unspecified), for which the inhibition was -15.5% (inactive).

For `Cc1nc(SCc2cccc(C(=O)O)c2)nc2c1CCCC2`, the inhibition was 11% (inactive).

Turning to `COc1ccc(-n2c(Cc3cccn3C)nnc2SCC(=O)Nc2ccc3c(c2)OCCO3)cc1`, the inhibition was 6.8% (inactive).

On to `O=C(CSc1ccc(Br)cc1)N1CCOCC1`, for which the inhibition is 0% (inactive).

For the compound `C#CCOc1c(Cl)cc(/C=C2/C(=O)ON=C2C)cc1OC`, the inhibition is 6.6% (inactive).

For the compound `Cn1nc(C(=O)N2CCC(C(N)=O)CC2)c2c1-c1ccccc1SC2`, the inhibition is 12.9% (inactive).

As for `CCc1nnc(NC(=O)COc2ccccc2[N+](=O)[O-])s1`, the inhibition is -7.9% (inactive).

Take `Cc1nc2ccc(NC(=O)c3ccc(S(=O)(=O)N(C)c4ccccc4)cc3)cc2s1`: the inhibition was 35.2% (inactive).

For `O=[N+]([O-])c1ccc(CSc2nnc(Cc3ccccc3)o2)cc1`, the inhibition is 1.1% (inactive).

Turning to `CCOC(=O)N1CCN(C(=O)c2ccccc2NC(=O)c2ccc(C(C)(C)C)cc2)CC1`, the inhibition is 4.9% (inactive).

For the compound `CC(C)CNC(=O)CN(c1ccccc1)S(=O)(=O)c1ccccc1[N+](=O)[O-]`, the inhibition is -10.6% (inactive).

As to `COc1cc(COc2ccc(-c3nnco3)cc2)ccc1OC(F)F`, the inhibition was 6.2% (inactive).

`CCOC(=O)N1CCN(C(=O)c2ccc(Cn3c(=S)[nH]c4cc(OCC)c(OCC)cc4c3=O)cc2)CC1`: the inhibition was 43.9% (inactive).

Turning to `O=C(NCC1OCCc2ccccc21)c1ccc(NC(=O)c2cccc(Br)c2)cc1` (stereo unspecified), the inhibition was 2.8% (inactive).

As to `Cc1cc(C2=NNC(=Nc3ccccc3)SC2)c(C)n1C`, the inhibition is -60.1% (inactive).

For the compound `CSc1ccccc1OCc1cc(C(=O)N2CCSCC2)no1`, the inhibition is -40.6% (inactive).

For the compound `CC(=O)Nc1ccc(NC(=O)C2CCC(CNS(=O)(=O)c3cccc4nsnc34)CC2)cc1` (stereo unspecified), the inhibition was -8.1% (inactive).

With `CC1(C)Cc2c(ccc3ccccc23)C2=C(C(=O)N3CCCC3)C(=O)C(=O)N21`, the inhibition is 52.7% (active).

For `O=C(NCc1cccc(C(F)(F)F)c1)C1CC(c2c(Cl)cccc2Cl)=NO1` (stereo unspecified), the inhibition was -28.5% (inactive).

Take `COc1ccc(-n2ncc3c(NC(C)C)ncnc32)cc1`: the inhibition is 13.8% (inactive).

Turning to `Cc1oc(-c2ccccc2Cl)nc1CN1CCCC1c1ccc(F)cc1` (stereo unspecified), the inhibition was 0.4% (inactive).

With `OCCN(CCO)CC(O)COc1ccc(C23CC4CC(CC(C4)C2)C3)cc1` (stereo unspecified), the inhibition is 51.5% (active).

As to `COc1cc(C(O)P(=O)(OC2CCCCC2)c2ccc(N(C)C)cc2)cc(OC)c1OC` (stereo unspecified), the inhibition was 0.5% (inactive).

In the case of `Cc1cc(Cl)ccc1OCC(=O)Nc1ccncc1`, the inhibition is 39.3% (inactive).

Turning to `O=C(Nc1ccc(C(=O)N2CCOCC2)cc1)c1cccc(Br)c1`, the inhibition was 8% (inactive).

Turning to `Fc1cccc(NC(=S)NCCc2ccccc2)c1`, the inhibition was 10% (inactive).

Consider `Cc1ccc(-c2noc(C3CCCN(C(=O)c4ccc(Cl)cc4)C3)n2)o1` (stereo unspecified), for which the inhibition was -1.8% (inactive).

With `Cc1n(Cc2ccccc2)c2ccccc2[n+]1Cc1ccccc1`, the inhibition was 22% (inactive).

As to `CCCc1nnc(NC(=O)CCC(=O)N2CCN(Cc3ccc(F)cc3)CC2)s1`, the inhibition was -3.9% (inactive).

In the case of `Cc1ccc(S(=O)(=O)c2c(N)n(CCN3CCOCC3)c3nc4ccccc4nc23)cc1C`, the inhibition was -39.8% (inactive).

As to `CCOCCCNCc1cc(Br)ccc1OCc1ccccc1`, the inhibition is 19% (inactive).

`Cc1nc2sc(-c3ccccc3)cc2c(=O)n1N`: the inhibition is -41.2% (inactive).

For `CCOc1ccc(-c2nc(CSCC(=O)NCc3ccco3)c(C)o2)cc1`, the inhibition is 9.4% (inactive).

Regarding `COc1ccc(S(=O)(=O)NCc2cccnc2)cc1OC`, the inhibition was 6.9% (inactive).

Consider `O=C(c1ccc(Cl)cc1)n1c(NCc2ccccc2)n[nH]c1=S`, for which the inhibition was -38.1% (inactive).

On to `COc1ccc(NC(=O)CSc2ccc(-c3sc(C)nc3C)nn2)cc1`, for which the inhibition was 4.8% (inactive).

As to `Cc1cc(C(=O)COC(=O)C2CC2)c(C)n1-c1ccc(F)cc1`, the inhibition is 60.3% (active).

Regarding `Cc1ccc(NC(=O)C2CCN(S(=O)(=O)c3ccc4c(c3)NC(=O)C(C)S4)CC2)cc1C` (stereo unspecified), the inhibition is 16.5% (inactive).
